Test results as given in PubChem BioAssay (EPA / NIEHS).
Results filed as inconclusive are left out. Calls of active or inactive are those of the source. The calls were made as follows, unless noted: active = hit-call score of the fitted dose curve at least 0.9, where 1 is the maximum; inactive = score below 0.9.

Columns and labels:
[1] = target: Myc proto-oncogene protein (Homo sapiens) (UniProt P01106); assay: ATG_Myc_CIS: Attagene CIS-FACTORIAL HepG2 Assay for human Myelocytomatosis (Myc) Proto-Oncogene Transcription Factor (AID 2282990); conditions: HepG2, Attagene cis-reporter transcription factor activity; actives raise or lower the signal
Outline: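 After 24 h chemical treatment of HepG2 cells carrying multiplexed cis-regulated reporter constructs, reporter transcripts quantified by RT-PCR and capillary electrophoresis of fluorescent fragments. Gain or loss fitted against DMSO baseline.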

[2] = ATG_NF_kB_CIS: Attagene CIS-FACTORIAL HepG2 Assay for human Nuclear Factor Kappa B (NF-kB) (AID 2282991); conditions: HepG2 Attagene cis-factorial NF-kB reporter mRNA; actives raise or lower the signal
Outline: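 Transient MRTU transfection of human HepG2 liver cells → 24 h chemical exposure → total RNA, oligo(dT) RT → PCR, 6-FAM primer extension, HpaI digest 2 h 37 C → CE fragment analysis. Bidirectional fitting, DMSO negative control.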

[3] = ATG_NRF2_ARE_CIS: Attagene CIS-FACTORIAL HepG2 Assay for human Nuclear Factor Erythroid 2 Related Factor 2 (NFR2) response to Antioxidant Response Elements (ARE) (AID 2282992); conditions: HepG2 Attagene ARE/NRF2 reporter, transcription factor activity; actives raise or lower the signal;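 as to AC50: reporter mRNA level measured by RT-PCR and capillary electrophoresis fluorescence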
Outline: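 HepG2 cells transiently transfected with multiplexed cis-element reporter constructs, 24 h after chemical dosing; reporter mRNA quantified by RT-PCR, fluorescent primer extension, HpaI digestion and capillary electrophoresis. Bidirectional fit relative to DMSO.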

[4] = ATG_Oct_MLP_CIS: Attagene CIS-FACTORIAL HepG2 Assay for human Octamer-Binding Transcription Factor (Oct) (AID 2282993); conditions: HepG2 Attagene cis-factorial Oct reporter, mRNA; actives raise or lower the signal
Outline: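 Transient MRTU transfection of HepG2 → 24 h compound treatment → RNA isolation, reverse transcription, PCR → 6-FAM primer extension, HpaI digest → capillary electrophoresis. Activity fitted both directions against DMSO.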

[5] = target: Cellular tumor antigen p53 (Homo sapiens) (UniProt P04637); assay: ATG_p53_CIS: Attagene CIS-FACTORIAL HepG2 Assay for human p53 Transcription Factor (AID 2282994); conditions: HepG2 p53 cis-element reporter, Attagene mRNA; actives raise or lower the signal
Outline: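 HepG2 cells transiently transfected with cis-regulated multiple reporter transcription units, dosed 24 h. Reporter mRNA measured by RT-PCR, 6-FAM primer extension, HpaI digestion and capillary electrophoresis; bidirectional fit relative to DMSO.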

[6] = target: human Peroxisome Proliferator-activated Receptor alpha (PPARa), PPARA (gene 5465) (UniProt Q07869); assay: ATG_PPARa_TRANS: Attagene TRANS-FACTORIAL HepG2 Assay for human Peroxisome Proliferator-activated Receptor alpha (PPARa) (AID 2283001; active = hit-call score of the fitted dose curve at least 0.9, where 1 is the maximum)
Outline: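 Read-out is fluorescence of reporter cDNA fragments resolved by capillary electrophoresis after RT-PCR. Human HepG2 liver cells carried transfected PPARa-Gal4 chimera and GAL4-UAS reporter units, treated 24 h; activity scored as increase over DMSO.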

[7] = target: human Retinoic Acid Receptor beta (RARb), RARB (gene 5915) (UniProt P10826); assay: ATG_RARb_TRANS: Attagene TRANS-FACTORIAL HepG2 Assay for human Retinoic Acid Receptor beta (AID 2283004; active = hit-call score of the fitted dose curve at least 0.9, where 1 is the maximum)
Outline: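 HepG2 cells were transiently transfected with GAL4-UAS reporter units that report activity of exogenous chimeric NR-Gal4 proteins, then exposed to compound for 24 h. Reporter mRNA was quantified by RT-PCR with capillary electrophoresis fluorescence, as gain of signal over DMSO.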

[8] = target: Retinoic acid receptor alpha (Homo sapiens) (UniProt P10276); assay: ATG_RARa_TRANS: Attagene TRANS-FACTORIAL HepG2 Assay for human Retinoic Acid Receptor alpha (RARa) (AID 2283005; active = hit-call score of the fitted dose curve at least 0.9, where 1 is the maximum)
Outline: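 Reporter transcripts, measured by RT-PCR with fluorescent labeling and capillary electrophoresis after 24 h dosing, reflect activity of an exogenous human RARa–GAL4 fusion in transiently transfected HepG2. Fitted for increase relative to DMSO.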

[9] = target: human Retinoic Acid Receptor gamma (RARg), RARG (gene 5916) (UniProt P13631); assay: ATG_RARg_TRANS: Attagene TRANS-FACTORIAL HepG2 Assay for human Retinoic Acid Receptor gamma (RARg) (AID 2283009; active = hit-call score of the fitted dose curve at least 0.9, where 1 is the maximum)
Outline: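 HepG2 transiently transfected with GAL4-UAS reporter units and chimeric NR-Gal4 constructs; 24 h compound exposure. Reporter mRNA quantified by RT-PCR, FAM labeling, HpaI digestion and capillary electrophoresis; gain-of-signal versus DMSO.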

[10] = BSK_3C_uPAR: BioMAP Diversity Plus: 3C Assay for Urokinase-type plasminogen activator receptor (uPAR) Biomarker Activity (AID 2282998); conditions: BioMAP 3C HUVEC, uPAR biomarker ELISA; actives raise or lower the signal
Outline: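 ELISA readout of uPAR on human vascular endothelium (umbilical vein primary cells), taken 24 h after chemical dosing. Increases and decreases are both fitted relative to DMSO vehicle.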

[11] = BSK_3C_VCAM1: BioMAP Diversity Plus: 3C Assay for Vascular cell adhesion molecule 1 (VCAM1) Biomarker Activity (AID 2282999); conditions: BioMAP 3C HUVEC, VCAM1 ELISA, cytokine-stimulated; actives raise or lower the signal
Outline: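 Endothelial cells from human umbilical vein are treated with test chemical. At 24 h, VCAM-1 is measured by ELISA, and responses in either direction are fitted relative to DMSO.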

[12] = BSK_4H_Eotaxin3: BioMAP Diversity Plus: 4H Assay for Eotaxin 3 Biomarker Activity (AID 2283000); conditions: primary human endothelial cells (HUVEC); actives raise or lower the signal;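 also: CCL26 protein level quantified by ELISA in parallel with SRB cytotoxicity check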
Outline: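 Eotaxin-3 (CCL26) levels were measured by ELISA in HUVEC primary cultures 24 h post-dosing. Gain or loss of signal was fitted in both directions, with DMSO serving as baseline and negative control.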

[13] = target: human Peroxisome Proliferator-activated Receptor delta (PPARd), PPARD (gene 5467) (UniProt Q03181); assay: ATG_PPARd_TRANS: Attagene TRANS-FACTORIAL HepG2 Assay for human Peroxisome Proliferator-activated Receptor delta (PPARd) (AID 2283002; active = hit-call score of the fitted dose curve at least 0.9, where 1 is the maximum)
Outline: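 Read-out is induced reporter mRNA, quantified by RT-PCR with fluorescent labelling and capillary electrophoresis after 24 h dosing. Cells are HepG2 transiently carrying multiple GAL4-UAS reporter units driven by exogenous NR-GAL4 chimeras; DMSO serves as baseline.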

[14] = read-out: Intercellular Adhesion Molecule 1 (ICAM1), ICAM1 (gene 3383); assay: BSK_3C_ICAM1: BioMAP Diversity Plus: 3C Assay for Intercellular Adhesion Molecule 1 (ICAM1) Biomarker Activity (AID 2283003); conditions: primary human endothelial cells (HUVEC); actives raise or lower the signal
Outline: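 HUVEC primary cells stimulated under 3C conditions; ICAM1 measured by ELISA 24 h after compound dosing. Curves fitted bidirectionally against the DMSO baseline. Overt cytotoxicity checked by SRB staining of parallel cultures.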

[15] = BSK_3C_Proliferation: Cell Proliferation Assessment in the BioMAP Diversity Plus: 3C Assay (AID 2283006); conditions: primary human endothelial cells (HUVEC)
Outline: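 Subconfluent HUVEC (3C system) cultured with chemical; relative cell number read at 48 h by sulforhodamine B total-protein staining (0.1% SRB after 10% TCA fixation, 560 nm). Bidirectional fit relative to DMSO.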

[16] = target: human RAR-related Orphan Receptor gamma (RORg), RORC (gene 6097) (UniProt P51449); assay: ATG_RORg_TRANS: Attagene TRANS-FACTORIAL HepG2 Assay for human RAR-related Orphan Receptor gamma (RORg) (AID 2283011; active = hit-call score of the fitted dose curve at least 0.9, where 1 is the maximum)
Outline: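 HepG2 cells transiently transfected with GAL4-UAS reporter units and chimeric RORg-Gal4 construct; after 24 h chemical exposure, reporter mRNA measured by RT-PCR with fluorescent capillary electrophoresis, gain of signal fitted against DMSO.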

[17] = target: human RAR-related Orphan Receptor beta (RORb), RORB (gene 6096) (UniProt Q92753); assay: ATG_RORb_TRANS: Attagene TRANS-FACTORIAL HepG2 Assay for human RAR-related Orphan Receptor beta (RORb) (AID 2283010; active = hit-call score of the fitted dose curve at least 0.9, where 1 is the maximum)
Outline: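 HepG2 cells transiently transfected with GAL4-UAS reporter units expressing chimeric NR-Gal4 protein; reporter mRNA measured 24 h after dosing by RT-PCR, 6-FAM labelling and capillary electrophoresis. Gain-of-signal fitted relative to DMSO baseline.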

[18] = target: Peroxisome proliferator-activated receptor gamma (Homo sapiens) (UniProt P37231); assay: ATG_PPARg_TRANS: Attagene TRANS-FACTORIAL HepG2 Assay for human Peroxisome Proliferator-activated Receptor-gamma (PPARg) (AID 2283007; active = hit-call score of the fitted dose curve at least 0.9, where 1 is the maximum)
Outline: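 Transient transfection of HepG2 with GAL4-UAS-driven reporter units; chemical dosing 24 h; total RNA → oligo(dT) RT → PCR with reporter primers → 6-FAM primer extension → HpaI digest 2 h 37 C → capillary electrophoresis. Positive direction vs DMSO.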

[19] = target: Nuclear receptor subfamily 1 group I member 2 (Homo sapiens) (UniProt O75469); assay: ATG_PXR_TRANS: Attagene TRANS-FACTORIAL HepG2 Assay for human Pregnane X Receptor (PXR) (AID 2283008; active = hit-call score of the fitted dose curve at least 0.9, where 1 is the maximum)
Outline: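 HepG2 cells transiently transfected with GAL4-UAS reporter units and PXR-Gal4 chimera, exposed 24 h. Reporter mRNA quantified by RT-PCR, fluorescent labelling, HpaI digestion and capillary electrophoresis; gain of signal vs DMSO.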

Measured: AC50

Nuclear receptor subfamily 1 group I member 2 (Homo sapiens), sequence (O75469 whole entry, looked up, the tested form may be a part): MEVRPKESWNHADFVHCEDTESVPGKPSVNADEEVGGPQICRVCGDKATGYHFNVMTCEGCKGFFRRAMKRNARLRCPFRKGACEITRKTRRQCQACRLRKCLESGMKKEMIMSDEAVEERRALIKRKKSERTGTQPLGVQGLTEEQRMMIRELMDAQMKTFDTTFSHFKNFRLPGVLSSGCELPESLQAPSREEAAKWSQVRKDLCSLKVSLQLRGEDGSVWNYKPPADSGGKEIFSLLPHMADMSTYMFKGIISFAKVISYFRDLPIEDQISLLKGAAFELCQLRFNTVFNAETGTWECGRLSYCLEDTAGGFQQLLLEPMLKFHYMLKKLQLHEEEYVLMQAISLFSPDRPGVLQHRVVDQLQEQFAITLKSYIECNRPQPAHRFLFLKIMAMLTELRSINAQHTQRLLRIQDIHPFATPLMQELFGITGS
human RAR-related Orphan Receptor gamma (RORg), RORC (gene 6097), sequence (P51449 whole entry, looked up, the tested form may be a part): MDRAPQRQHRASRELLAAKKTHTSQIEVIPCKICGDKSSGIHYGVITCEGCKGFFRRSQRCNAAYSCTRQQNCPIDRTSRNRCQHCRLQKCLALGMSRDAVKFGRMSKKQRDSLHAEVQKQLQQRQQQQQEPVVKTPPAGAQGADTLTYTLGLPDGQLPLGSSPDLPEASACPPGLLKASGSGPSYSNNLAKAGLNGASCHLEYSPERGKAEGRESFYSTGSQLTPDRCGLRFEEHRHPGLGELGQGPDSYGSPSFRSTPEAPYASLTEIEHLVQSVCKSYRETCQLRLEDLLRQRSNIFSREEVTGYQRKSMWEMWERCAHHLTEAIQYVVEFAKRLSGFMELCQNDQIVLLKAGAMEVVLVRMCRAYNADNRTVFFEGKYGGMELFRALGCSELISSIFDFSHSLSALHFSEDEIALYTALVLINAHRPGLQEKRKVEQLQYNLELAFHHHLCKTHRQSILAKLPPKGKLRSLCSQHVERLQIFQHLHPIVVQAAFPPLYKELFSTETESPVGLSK
human Peroxisome Proliferator-activated Receptor alpha (PPARa), PPARA (gene 5465), sequence (Q07869 whole entry, looked up, the tested form may be a part): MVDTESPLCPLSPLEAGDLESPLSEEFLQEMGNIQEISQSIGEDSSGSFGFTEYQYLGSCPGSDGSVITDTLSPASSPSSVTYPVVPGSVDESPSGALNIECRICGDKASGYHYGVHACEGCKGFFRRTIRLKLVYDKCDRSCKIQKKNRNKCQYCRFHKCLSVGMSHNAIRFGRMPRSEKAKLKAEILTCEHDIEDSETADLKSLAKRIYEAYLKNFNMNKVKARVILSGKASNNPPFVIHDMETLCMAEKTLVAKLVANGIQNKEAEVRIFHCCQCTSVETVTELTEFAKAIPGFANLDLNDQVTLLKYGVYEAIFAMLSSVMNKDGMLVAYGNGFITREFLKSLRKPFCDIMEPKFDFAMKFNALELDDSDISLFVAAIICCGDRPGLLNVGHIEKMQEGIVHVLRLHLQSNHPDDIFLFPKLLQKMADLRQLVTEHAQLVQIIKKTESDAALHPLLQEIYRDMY
Cellular tumor antigen p53 (Homo sapiens), sequence (P04637 whole entry, looked up): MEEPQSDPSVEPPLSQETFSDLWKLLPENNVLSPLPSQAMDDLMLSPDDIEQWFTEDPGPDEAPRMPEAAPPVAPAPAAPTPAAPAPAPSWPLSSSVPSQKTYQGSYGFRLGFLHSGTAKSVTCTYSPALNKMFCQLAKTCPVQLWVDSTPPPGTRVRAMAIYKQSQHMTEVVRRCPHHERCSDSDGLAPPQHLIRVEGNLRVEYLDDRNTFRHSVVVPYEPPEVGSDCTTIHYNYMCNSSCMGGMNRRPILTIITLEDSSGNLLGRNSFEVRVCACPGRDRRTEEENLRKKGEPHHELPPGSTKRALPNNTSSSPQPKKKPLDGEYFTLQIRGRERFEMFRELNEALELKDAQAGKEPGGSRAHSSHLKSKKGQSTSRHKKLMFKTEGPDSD
human Retinoic Acid Receptor gamma (RARg), RARG (gene 5916), sequence (P13631 whole entry, looked up, the tested form may be a part): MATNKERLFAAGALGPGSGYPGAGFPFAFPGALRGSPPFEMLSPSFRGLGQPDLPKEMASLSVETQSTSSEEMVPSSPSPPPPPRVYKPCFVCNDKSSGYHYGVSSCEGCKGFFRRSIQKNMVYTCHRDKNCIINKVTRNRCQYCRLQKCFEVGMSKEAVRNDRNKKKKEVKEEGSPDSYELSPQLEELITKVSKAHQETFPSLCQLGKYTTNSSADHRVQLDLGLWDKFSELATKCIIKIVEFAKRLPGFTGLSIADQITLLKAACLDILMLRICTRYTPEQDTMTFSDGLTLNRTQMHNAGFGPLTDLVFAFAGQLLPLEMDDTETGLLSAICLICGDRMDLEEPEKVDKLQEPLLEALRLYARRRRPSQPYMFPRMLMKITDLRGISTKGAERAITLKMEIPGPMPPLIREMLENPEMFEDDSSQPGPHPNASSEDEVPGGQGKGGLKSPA
human RAR-related Orphan Receptor beta (RORb), RORB (gene 6096), sequence (Q92753 whole entry, looked up, the tested form may be a part): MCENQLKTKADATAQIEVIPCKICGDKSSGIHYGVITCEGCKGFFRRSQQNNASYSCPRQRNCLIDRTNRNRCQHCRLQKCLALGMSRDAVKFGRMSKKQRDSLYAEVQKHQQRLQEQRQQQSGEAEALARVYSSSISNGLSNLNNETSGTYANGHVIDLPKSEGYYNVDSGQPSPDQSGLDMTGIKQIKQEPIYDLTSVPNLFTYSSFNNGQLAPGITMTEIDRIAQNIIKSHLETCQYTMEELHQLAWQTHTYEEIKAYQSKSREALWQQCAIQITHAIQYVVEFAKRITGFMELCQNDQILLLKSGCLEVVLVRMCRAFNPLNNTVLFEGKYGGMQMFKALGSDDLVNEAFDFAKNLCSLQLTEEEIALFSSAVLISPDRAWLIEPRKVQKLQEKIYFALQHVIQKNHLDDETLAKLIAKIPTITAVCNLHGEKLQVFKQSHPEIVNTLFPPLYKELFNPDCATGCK
Myc proto-oncogene protein (Homo sapiens), sequence (P01106 whole entry, looked up, the tested form may be a part): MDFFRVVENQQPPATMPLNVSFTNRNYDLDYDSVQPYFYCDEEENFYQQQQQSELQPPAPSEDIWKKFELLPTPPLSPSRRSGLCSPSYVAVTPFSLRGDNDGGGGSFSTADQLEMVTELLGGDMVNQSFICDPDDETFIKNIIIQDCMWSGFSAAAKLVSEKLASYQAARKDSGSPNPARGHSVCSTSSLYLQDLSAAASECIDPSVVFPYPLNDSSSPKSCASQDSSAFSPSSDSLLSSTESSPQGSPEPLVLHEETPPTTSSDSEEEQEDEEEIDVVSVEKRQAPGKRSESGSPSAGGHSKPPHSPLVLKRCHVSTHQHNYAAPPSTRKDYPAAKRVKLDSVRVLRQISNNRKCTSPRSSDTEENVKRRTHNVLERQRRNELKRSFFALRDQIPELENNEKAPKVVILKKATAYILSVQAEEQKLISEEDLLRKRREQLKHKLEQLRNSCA
human Peroxisome Proliferator-activated Receptor delta (PPARd), PPARD (gene 5467), sequence (Q03181 whole entry, looked up, the tested form may be a part): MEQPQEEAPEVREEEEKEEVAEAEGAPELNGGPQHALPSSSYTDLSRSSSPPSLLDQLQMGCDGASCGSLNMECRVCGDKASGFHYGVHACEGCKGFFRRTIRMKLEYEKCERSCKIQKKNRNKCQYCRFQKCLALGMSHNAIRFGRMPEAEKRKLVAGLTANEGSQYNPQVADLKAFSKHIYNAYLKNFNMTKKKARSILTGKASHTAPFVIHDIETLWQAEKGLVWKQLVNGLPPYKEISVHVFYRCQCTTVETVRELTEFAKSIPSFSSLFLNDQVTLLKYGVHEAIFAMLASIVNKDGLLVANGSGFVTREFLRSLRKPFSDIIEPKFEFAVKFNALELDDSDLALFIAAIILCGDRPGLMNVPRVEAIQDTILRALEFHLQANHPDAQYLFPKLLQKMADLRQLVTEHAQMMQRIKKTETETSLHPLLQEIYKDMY
Peroxisome proliferator-activated receptor gamma (Homo sapiens), sequence (P37231 whole entry, looked up, the tested form may be a part): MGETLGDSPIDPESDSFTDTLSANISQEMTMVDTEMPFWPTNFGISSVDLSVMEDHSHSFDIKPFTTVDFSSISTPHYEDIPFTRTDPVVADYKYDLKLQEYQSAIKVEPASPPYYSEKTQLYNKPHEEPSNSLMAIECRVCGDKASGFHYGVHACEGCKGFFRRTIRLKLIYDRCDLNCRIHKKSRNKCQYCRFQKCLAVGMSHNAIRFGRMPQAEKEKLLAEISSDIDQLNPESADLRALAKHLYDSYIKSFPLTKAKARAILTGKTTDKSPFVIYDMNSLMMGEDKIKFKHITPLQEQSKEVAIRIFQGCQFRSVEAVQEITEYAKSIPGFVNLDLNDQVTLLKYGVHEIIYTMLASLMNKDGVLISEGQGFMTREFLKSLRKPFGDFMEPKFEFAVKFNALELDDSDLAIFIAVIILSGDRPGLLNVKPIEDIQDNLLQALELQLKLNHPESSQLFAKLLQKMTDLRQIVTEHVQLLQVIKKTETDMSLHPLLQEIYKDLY
Retinoic acid receptor alpha (Homo sapiens), sequence (P10276 whole entry, looked up, the tested form may be a part): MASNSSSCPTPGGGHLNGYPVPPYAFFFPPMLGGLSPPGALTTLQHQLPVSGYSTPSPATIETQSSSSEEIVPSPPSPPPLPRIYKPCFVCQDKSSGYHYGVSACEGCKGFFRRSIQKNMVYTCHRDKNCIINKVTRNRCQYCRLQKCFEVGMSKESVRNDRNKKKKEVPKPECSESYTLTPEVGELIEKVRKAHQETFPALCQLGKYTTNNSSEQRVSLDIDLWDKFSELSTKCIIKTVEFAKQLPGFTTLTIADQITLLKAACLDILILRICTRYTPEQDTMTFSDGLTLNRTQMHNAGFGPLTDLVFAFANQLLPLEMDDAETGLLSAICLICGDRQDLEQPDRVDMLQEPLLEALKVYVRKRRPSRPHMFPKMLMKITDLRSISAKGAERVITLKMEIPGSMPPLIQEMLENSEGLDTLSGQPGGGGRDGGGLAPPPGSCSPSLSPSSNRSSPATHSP

O=C1OC(=O)C(F)(F)C1(F)F
inactive: [1] | [2] | [3] | [4] | [5] | [6] | [7] | [8] | [9]

CCCCCCCCCCCCCCC
inactive: [1] | [2] | [3] | [4] | [10] | [11] | [12] | [13] | [14] | [15] | [16]

FC(OC(F)(F)C(F)(F)C(F)(F)F)C(F)(F)F (configuration not stated)
inactive: [1] | [2] | [3] | [4] | [5] | [13] | [17] | [16]

NCc1cccc(CN)c1
inactive: [1] | [2] | [3] | [4] | [5] | [18] | [19] | [16]

Oc1cccc2c(O)cccc12
inactive: [1] | [2] | [4] | [5] | [6] | [13] | [19] | [17] | [16]
active: [3] 8.25 µM

FC(F)=C(F)C(F)(F)C(F)(F)C(F)(F)C(F)F
inactive: [1] | [2] | [3] | [4] | [5] | [6] | [13] | [18] | [19] | [17] | [16]

CC1=CC(=O)c2ccccc2C1=O
inactive: [1] | [2] | [4] | [5] | [6] | [8] | [18] | [9] | [17]
active: [3] 5.04 µM | [19] 7.29 µM

COCC1CCC(CO)CC1 (configuration not stated)
inactive: [1] | [2] | [3] | [4] | [5] | [18] | [19] | [9] | [16]

COc1cc([N+](=O)[O-])ccc1N
inactive: [1] | [2] | [3] | [4] | [5] | [6] | [19]

COc1ccccc1NC(=O)c1cc2ccccc2cc1O
inactive: [2] | [3] | [6] | [9]
active: [1] 100 µM | [4] 26.7 µM | [5] 17.4 µM | [19] 1.23 µM

O=C1C=CC(=O)N1c1cccc(N2C(=O)C=CC2=O)c1
inactive: [1] | [2] | [3] | [4] | [5] | [6] | [18] | [19] | [9] | [16]
